SENP8 block-1 – human SENP8 protease inhibitors, primary screen, biochemical, fluorescence, Nedd8 protein substrate, uHTS; inhibition, % at 20 µM; actives 0.64% (n = 360,000); Sentrin-specific protease 8 (Homo sapiens), Q96LD8; recombinant SENP8; in the data active = inhibition mostly above about 40%, no sharp cut-off; inactive = mostly below about 27%
SENP8 block-2 – SENP8 protease inhibitors, primary screen, biochemical, luminescence; purified SENP8, Z-RLRGG-aminoluciferin cleavage; inhibition, % at 10 µM; actives 1.2% (n = 330,000); AID 2540, 2010; in the data active = inhibition above about 50%
Platelet DG rel – inhibitors of platelet dense granule secretion, primary screen, cell-based, MLPCN, human platelets. human platelet-rich plasma, SFLLRN dense granule ATP release, luminescence. inhibition, %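 (compounds screened at 7.5 µM in platelet-rich plasma)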. actives 0.22% (n = 300,000);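 active = mean replicate score, as percent of positive control, at or above 50; inconclusive = mean below 50 but at least one replicate at or above 50; inactive = mean and every replicate below 50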
SENP7 block – SENP7 protease inhibitors, primary screen, biochemical, luminescence, uHTS. Sentrin-specific protease 7 (Homo sapiens), Q9BQF6. recombinant SENP7, Z-RLRGG-aminoluciferin luminescence, 40 min. inhibition, % at 5 µM. actives 1.5% (n = 330,000). AID 434973, 2010;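 active = inhibition above about 50% at the single test dose, limit read from the data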;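 note: plate controls were DMSO with enzyme for no effect and no enzyme buffer wells for full effect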
SENP6 inh – SENP6 protease inhibitors, primary screen, biochemical, luminescence, uHTS; Sentrin-specific protease 6 (Homo sapiens), Q9GZR1; Recombinant SENP6 catalytic domain, aminoluciferin luminescence; inhibition, % at 10 µM; actives 1.8% (n = 330,000);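 active = inhibition above about 50% at the single tested dose, limit read from the data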;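 note: plate controls were DMSO wells with enzyme for no effect and DMSO wells lacking enzyme for full effect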
Target sequence (Q9GZR1 628-1112 limits assumed): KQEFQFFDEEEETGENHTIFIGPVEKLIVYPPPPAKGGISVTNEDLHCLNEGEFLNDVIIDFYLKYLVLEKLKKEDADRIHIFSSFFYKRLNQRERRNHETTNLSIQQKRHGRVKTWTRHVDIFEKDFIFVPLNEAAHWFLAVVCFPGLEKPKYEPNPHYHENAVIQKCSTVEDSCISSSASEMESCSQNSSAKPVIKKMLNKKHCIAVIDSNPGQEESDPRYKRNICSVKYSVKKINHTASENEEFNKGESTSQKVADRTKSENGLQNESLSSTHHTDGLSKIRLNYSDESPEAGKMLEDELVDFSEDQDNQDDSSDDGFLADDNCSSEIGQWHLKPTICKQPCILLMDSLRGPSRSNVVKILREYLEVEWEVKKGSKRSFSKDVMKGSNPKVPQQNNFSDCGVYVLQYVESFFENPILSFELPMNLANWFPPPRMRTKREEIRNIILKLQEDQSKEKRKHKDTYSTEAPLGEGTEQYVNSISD
SENP8 conf – SENP8 protease inhibitors, retest, confirmation, biochemical, luminescence, single concentration. shares compounds with SENP7 block. Recombinant SENP8, Z-RLRGG-aminoluciferin luminescence, 60 min. inhibition, % at 12.5 µM. actives 40% (n = 6,200). AID 488912, 2010;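 active = mean inhibition across replicates above about 50%, limit read from the data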
SENP6 confirm – SENP6 protease inhibitors, confirmation, biochemical, luminescence, single concentration; actives 58% (n = 6,200); shares compounds with SENP7 block; inhibition, % at 12.5 µM; recombinant SENP6, Z-RLRGG-aminoluciferin luminescence
SENP7 confirm – SENP7 protease inhibitors, retest, confirmation, biochemical, luminescence, single concentration; shares compounds with SENP7 block; recombinant SENP7, Z-RLRGG-aminoluciferin luminescence, 40 min; inhibition, % at 12.5 µM; actives 69% (n = 6,200)
Casp3 select – caspase-3 protease inhibitors, confirmation, selectivity assay for SENP inhibitor project, biochemical, single concentration; shares compounds with SENP7 block; purified caspase-3, Z-DEVD-aminoluciferin luminescence, 60 min; inhibition, % at 12.5 µM; actives 60% (n = 6,200);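 active = mean inhibition above about 50%, limit read from the data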;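 note: plate controls were enzyme with DMSO for no effect and wells without caspase-3 for full effect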
Luc interf – interferes with luciferase luminescence in SENP counter-screen | shares compounds with SENP7 block | Pre-incubated SENP8/Z-RLRGG-aminoluciferin, luciferase luminescence interference | inhibition, % at 12.5 µM | actives 39% (n = 6,200);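 active = mean inhibition above about 50% when retested at one dose, limit read from the data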;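 note: plate controls were DMSO wells with completed reaction for no effect and substrate without enzyme for full effect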
Numbers without * were called inactive; i = inactive; u = inconclusive; x = no result given. Sampled rows, rich in hits. Any-hit rate of the full collection: about 2.4%.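 Rule for the calls, unless noted: active = mean inhibition above about 50% in the one-dose retest (limit read from the data); inactive = the rest.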

SMILES | SENP8 block-1 | SENP8 block-2 | Platelet DG rel | SENP7 block | SENP6 inh | SENP8 conf | SENP6 confirm | SENP7 confirm | Casp3 select | Luc interf
Cc1nn(-c2ccccc2)c(C)c1C(=O)OCC(=O)Nc1ccccc1 | -1 | 75* | x | 81* | 83* | 77* | 76* | 94* | 83* | 74*
Cc1nnc(N2C(=O)C(O)=C(C(=O)c3ccco3)C2c2ccc(C(C)(C)C)cc2)s1 (centres undefined) | -35 | 50 | 52* | 5 | 86* | 24 | 20 | 15 | 32 | 18
C[C@H](CO)N1C[C@H](C)[C@@H](CN(C)S(C)(=O)=O)Oc2ccc(NS(=O)(=O)c3ccccc3)cc2C1=O | 13 | 5 | x | -8 | -3 | x | x | x | x | x
CCc1nc(NCCO)c(C#N)c2c1CSC(C)(C)C2 | -415 | -4 | -4 | -5 | -12 | x | x | x | x | x
C(=C\c1nnc(-c2cccs2)o1)/c1ccccc1 | -275 | 74* | -5 | 3 | 81* | 15 | 61* | 88* | 65* | 34
O=C(Nc1ccc(F)cc1F)c1ccc2c(c1)OCCO2 | 3 | 78* | 33 | 89* | 89* | 8 | 82* | 98* | 93* | 56*
CCOc1ccc(C(=O)O/N=C(\N)c2ccccn2)cc1 | 7 | 97* | 81* | 100* | 98* | 98* | 99* | 102* | 98* | 73*
O=C(Nc1ccccc1C(F)(F)F)c1cc2ccccc2o1 | 17 | 66* | -2 | 68* | 73* | 60* | 71* | 92* | 74* | 67*
COc1cc(NC(C)CCCN)c2ncccc2c1Oc1ccccc1 (centres undefined) | -13 | 34 | -23 | 30 | 74* | 15 | 28 | 18 | 9 | 3
O=C(O)c1cc2nc3c(c(C(F)(F)F)n2n1)CCc1ccccc1-3 | -50 | 3 | -10 | 6 | 72* | -21 | -14 | -8 | -7 | -5
Oc1nc(Nc2ccc(F)cc2)sc1/C=C1\C=Nc2ccccc21 | -15 | -9 | 6 | 2 | 7 | x | x | x | x | x
COc1ccc(-c2csc(N3C(=N)SCC3=O)n2)cc1 | 21 | 80* | -6 | 9 | 74* | 20 | 12 | 17 | 18 | 0
CC(C)N(C(=O)[C@H]1C[C@H](CC(=O)NCCC2=CCCCC2)C(=O)N2CCc3c([nH]c4cc(-c5ccco5)ccc34)[C@]12C)C(C)C | -367 | x | x | 8 | x | x | x | x | x | x
O=[N+]([O-])c1ccccc1/C=N/Nc1nccnc1Cl | 15 | 22 | 6 | 34 | 23 | x | x | x | x | x
O=C(/C=C/Nc1ccc(F)c(Cl)c1)c1ccco1 | -378 | 45 | 5 | 27 | 70* | 67* | 66* | 88* | 56* | 14
COc1ccc(N/C=C\C(=O)c2ccc(C)cc2)cc1OC | -18 | -10 | 3 | -17 | -1 | x | x | x | x | x
Fc1cccc(Nc2ncnc3c2cnn3-c2ccccc2)c1 | -186 | -21 | -13 | -9 | -9 | x | x | x | x | x
Cc1cc(C(=O)Nc2ccc3c(c2)OCO3)no1 | 9 | 4 | -6 | 33 | 15 | x | x | x | x | x
Cc1ccc(-c2nc(-c3cccnc3)no2)cc1 | 26 | 66* | 5 | 82* | 81* | 72* | 81* | 98* | 86* | 67*
CCOc1ccc(C(=O)NC(C(=O)NCCc2ccc(OC(F)F)cc2)C(C)C)cc1 (centres undefined) | 2 | 5 | 0 | 3 | -3 | x | x | x | x | x
